Laboratory results: the supplement of paper PMC11732987, “Enantioselective OTUD7B fragment discovery through chemoproteomics screening and high-throughput optimisation” (Communications Chemistry, 2025)

Legend:
Assay in all cases: log2 ratio of Biotin-Ahx-Ub-VS probe labelling (fragment/DMSO); higher = less target engagement (more negative = stronger competition), active = hit call of the paper (q ≤ 0.05, log2 ratio ≤ -1)
Conditions in all cases: compound concentration: 200 uM; treatment time: 3 h
USP34 = USP34 (UniProt Q70CQ2)
How it was run: (§1)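 The table lists average log2 ratios of fragment over vehicle, from an unpaired t-test on global-median-normalised Spectronaut label-free quantities. Proteins with ≥2 unique peptides were used. Samples were HEK293T lysate (495 µg) treated in triplicate with fragment at 200 µM or vehicle for 3 h, then with Biotin-Ahx-Ub-VS (0.5 µM final) for 1 h, with labelled DUBs NeutrAvidin-enriched and run by diaPASEF LC-MS/MS.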

USP36 = target: T1, USP36 (UniProt Q9P275)
T1 sequence (whole entry): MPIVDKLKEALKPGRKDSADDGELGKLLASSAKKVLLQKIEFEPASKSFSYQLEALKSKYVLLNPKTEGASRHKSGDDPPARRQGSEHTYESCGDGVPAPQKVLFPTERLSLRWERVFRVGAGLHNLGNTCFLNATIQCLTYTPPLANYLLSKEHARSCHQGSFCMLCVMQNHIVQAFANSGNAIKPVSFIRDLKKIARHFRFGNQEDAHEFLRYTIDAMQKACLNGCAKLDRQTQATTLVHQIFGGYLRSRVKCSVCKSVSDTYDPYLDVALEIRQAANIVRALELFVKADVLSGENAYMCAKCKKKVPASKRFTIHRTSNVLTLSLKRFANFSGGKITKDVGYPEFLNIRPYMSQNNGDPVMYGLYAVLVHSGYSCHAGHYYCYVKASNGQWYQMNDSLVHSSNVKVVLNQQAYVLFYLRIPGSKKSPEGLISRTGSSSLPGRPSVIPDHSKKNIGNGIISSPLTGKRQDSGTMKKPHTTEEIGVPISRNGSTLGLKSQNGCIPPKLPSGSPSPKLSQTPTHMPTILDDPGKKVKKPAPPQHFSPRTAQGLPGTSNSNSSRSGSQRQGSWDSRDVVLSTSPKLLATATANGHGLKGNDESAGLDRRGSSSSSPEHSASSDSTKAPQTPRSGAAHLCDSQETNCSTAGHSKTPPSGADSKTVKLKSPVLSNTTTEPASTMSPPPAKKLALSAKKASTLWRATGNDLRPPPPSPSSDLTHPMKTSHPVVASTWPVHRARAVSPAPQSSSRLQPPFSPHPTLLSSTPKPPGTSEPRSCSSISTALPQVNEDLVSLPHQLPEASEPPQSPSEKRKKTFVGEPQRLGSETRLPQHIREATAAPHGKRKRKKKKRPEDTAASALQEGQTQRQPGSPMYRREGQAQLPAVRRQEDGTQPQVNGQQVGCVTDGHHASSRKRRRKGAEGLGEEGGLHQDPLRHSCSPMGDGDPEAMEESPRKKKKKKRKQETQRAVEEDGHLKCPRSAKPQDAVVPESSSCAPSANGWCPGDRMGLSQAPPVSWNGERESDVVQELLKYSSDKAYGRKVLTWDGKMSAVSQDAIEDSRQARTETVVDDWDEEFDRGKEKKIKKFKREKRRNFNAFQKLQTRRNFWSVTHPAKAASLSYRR
How it was run: as §1

USP38 = target: T2, USP38 (UniProt Q8NB14)
T2 sequence (whole entry): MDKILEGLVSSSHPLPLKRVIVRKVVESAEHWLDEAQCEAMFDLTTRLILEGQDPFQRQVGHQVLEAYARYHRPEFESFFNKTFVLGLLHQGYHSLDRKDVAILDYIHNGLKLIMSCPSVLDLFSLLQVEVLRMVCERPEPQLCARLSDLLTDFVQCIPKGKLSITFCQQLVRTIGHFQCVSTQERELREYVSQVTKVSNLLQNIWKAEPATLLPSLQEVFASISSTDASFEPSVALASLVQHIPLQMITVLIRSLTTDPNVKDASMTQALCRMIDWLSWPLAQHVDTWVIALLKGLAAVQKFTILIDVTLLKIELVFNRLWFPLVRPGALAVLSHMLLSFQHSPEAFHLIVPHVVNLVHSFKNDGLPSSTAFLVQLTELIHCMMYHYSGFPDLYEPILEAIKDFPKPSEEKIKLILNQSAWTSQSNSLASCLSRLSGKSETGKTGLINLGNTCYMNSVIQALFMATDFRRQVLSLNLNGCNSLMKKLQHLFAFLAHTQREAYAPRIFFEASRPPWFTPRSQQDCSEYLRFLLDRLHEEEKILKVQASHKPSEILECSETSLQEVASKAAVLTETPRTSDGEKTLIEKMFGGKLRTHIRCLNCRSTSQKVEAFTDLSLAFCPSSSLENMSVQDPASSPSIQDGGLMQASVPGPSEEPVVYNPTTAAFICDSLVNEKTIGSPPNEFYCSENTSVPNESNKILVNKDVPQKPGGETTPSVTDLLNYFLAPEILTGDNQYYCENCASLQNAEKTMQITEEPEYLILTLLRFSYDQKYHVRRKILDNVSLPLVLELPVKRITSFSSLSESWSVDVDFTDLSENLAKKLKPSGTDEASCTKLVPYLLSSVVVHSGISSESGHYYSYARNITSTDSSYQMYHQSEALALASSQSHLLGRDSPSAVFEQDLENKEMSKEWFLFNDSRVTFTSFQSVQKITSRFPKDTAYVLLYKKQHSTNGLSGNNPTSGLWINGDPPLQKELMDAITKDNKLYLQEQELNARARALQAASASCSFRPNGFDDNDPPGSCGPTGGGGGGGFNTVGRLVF
How it was run: as §1

USP39 = target: T3, USP39 (UniProt Q53GS9)
T3 sequence (whole entry): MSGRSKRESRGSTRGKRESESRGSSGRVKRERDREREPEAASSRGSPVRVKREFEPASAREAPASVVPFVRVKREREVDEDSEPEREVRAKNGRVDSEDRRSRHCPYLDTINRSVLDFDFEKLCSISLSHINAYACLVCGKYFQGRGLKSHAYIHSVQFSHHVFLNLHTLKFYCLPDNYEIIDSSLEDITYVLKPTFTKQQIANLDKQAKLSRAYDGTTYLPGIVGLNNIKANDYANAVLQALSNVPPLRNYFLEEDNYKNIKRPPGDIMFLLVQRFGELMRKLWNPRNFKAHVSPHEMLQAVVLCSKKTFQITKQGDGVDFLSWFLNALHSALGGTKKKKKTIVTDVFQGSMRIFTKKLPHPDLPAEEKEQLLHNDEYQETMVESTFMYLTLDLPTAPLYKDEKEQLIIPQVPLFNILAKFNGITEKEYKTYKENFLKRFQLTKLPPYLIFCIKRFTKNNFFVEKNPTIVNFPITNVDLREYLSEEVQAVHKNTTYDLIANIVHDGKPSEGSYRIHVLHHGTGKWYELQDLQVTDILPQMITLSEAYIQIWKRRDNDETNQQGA
How it was run: as §1

USP4 = target: T4, USP4 (UniProt Q13107)
T4 sequence (whole entry): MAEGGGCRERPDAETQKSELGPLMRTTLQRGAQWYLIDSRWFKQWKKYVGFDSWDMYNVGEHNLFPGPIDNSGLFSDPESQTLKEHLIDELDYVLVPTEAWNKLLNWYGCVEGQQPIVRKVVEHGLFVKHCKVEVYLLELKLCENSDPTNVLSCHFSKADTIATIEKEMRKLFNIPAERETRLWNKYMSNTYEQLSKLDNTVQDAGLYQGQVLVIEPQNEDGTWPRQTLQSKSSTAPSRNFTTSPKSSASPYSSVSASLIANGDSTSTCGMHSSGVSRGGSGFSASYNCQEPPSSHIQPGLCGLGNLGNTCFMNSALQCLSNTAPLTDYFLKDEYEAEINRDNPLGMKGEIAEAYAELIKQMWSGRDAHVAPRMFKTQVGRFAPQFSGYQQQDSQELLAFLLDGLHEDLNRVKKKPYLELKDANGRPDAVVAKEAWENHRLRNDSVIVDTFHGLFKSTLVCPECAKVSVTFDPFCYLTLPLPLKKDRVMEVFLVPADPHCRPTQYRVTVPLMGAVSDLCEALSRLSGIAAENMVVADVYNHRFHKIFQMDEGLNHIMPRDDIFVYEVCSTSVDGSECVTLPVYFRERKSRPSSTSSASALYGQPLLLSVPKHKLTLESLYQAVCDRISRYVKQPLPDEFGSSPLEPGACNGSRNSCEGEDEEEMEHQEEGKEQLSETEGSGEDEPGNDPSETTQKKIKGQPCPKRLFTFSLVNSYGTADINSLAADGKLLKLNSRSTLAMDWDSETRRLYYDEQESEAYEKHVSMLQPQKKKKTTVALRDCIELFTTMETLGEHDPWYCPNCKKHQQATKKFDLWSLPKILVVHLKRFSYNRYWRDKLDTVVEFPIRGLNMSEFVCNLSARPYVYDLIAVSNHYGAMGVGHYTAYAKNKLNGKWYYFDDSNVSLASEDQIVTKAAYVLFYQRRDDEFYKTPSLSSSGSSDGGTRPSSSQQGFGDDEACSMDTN
How it was run: as §1

Measured: log2 ratio of Biotin-Ahx-Ub-VS probe labelling

Sequence of USP34 (Q70CQ2 whole entry, the tested form may be a part): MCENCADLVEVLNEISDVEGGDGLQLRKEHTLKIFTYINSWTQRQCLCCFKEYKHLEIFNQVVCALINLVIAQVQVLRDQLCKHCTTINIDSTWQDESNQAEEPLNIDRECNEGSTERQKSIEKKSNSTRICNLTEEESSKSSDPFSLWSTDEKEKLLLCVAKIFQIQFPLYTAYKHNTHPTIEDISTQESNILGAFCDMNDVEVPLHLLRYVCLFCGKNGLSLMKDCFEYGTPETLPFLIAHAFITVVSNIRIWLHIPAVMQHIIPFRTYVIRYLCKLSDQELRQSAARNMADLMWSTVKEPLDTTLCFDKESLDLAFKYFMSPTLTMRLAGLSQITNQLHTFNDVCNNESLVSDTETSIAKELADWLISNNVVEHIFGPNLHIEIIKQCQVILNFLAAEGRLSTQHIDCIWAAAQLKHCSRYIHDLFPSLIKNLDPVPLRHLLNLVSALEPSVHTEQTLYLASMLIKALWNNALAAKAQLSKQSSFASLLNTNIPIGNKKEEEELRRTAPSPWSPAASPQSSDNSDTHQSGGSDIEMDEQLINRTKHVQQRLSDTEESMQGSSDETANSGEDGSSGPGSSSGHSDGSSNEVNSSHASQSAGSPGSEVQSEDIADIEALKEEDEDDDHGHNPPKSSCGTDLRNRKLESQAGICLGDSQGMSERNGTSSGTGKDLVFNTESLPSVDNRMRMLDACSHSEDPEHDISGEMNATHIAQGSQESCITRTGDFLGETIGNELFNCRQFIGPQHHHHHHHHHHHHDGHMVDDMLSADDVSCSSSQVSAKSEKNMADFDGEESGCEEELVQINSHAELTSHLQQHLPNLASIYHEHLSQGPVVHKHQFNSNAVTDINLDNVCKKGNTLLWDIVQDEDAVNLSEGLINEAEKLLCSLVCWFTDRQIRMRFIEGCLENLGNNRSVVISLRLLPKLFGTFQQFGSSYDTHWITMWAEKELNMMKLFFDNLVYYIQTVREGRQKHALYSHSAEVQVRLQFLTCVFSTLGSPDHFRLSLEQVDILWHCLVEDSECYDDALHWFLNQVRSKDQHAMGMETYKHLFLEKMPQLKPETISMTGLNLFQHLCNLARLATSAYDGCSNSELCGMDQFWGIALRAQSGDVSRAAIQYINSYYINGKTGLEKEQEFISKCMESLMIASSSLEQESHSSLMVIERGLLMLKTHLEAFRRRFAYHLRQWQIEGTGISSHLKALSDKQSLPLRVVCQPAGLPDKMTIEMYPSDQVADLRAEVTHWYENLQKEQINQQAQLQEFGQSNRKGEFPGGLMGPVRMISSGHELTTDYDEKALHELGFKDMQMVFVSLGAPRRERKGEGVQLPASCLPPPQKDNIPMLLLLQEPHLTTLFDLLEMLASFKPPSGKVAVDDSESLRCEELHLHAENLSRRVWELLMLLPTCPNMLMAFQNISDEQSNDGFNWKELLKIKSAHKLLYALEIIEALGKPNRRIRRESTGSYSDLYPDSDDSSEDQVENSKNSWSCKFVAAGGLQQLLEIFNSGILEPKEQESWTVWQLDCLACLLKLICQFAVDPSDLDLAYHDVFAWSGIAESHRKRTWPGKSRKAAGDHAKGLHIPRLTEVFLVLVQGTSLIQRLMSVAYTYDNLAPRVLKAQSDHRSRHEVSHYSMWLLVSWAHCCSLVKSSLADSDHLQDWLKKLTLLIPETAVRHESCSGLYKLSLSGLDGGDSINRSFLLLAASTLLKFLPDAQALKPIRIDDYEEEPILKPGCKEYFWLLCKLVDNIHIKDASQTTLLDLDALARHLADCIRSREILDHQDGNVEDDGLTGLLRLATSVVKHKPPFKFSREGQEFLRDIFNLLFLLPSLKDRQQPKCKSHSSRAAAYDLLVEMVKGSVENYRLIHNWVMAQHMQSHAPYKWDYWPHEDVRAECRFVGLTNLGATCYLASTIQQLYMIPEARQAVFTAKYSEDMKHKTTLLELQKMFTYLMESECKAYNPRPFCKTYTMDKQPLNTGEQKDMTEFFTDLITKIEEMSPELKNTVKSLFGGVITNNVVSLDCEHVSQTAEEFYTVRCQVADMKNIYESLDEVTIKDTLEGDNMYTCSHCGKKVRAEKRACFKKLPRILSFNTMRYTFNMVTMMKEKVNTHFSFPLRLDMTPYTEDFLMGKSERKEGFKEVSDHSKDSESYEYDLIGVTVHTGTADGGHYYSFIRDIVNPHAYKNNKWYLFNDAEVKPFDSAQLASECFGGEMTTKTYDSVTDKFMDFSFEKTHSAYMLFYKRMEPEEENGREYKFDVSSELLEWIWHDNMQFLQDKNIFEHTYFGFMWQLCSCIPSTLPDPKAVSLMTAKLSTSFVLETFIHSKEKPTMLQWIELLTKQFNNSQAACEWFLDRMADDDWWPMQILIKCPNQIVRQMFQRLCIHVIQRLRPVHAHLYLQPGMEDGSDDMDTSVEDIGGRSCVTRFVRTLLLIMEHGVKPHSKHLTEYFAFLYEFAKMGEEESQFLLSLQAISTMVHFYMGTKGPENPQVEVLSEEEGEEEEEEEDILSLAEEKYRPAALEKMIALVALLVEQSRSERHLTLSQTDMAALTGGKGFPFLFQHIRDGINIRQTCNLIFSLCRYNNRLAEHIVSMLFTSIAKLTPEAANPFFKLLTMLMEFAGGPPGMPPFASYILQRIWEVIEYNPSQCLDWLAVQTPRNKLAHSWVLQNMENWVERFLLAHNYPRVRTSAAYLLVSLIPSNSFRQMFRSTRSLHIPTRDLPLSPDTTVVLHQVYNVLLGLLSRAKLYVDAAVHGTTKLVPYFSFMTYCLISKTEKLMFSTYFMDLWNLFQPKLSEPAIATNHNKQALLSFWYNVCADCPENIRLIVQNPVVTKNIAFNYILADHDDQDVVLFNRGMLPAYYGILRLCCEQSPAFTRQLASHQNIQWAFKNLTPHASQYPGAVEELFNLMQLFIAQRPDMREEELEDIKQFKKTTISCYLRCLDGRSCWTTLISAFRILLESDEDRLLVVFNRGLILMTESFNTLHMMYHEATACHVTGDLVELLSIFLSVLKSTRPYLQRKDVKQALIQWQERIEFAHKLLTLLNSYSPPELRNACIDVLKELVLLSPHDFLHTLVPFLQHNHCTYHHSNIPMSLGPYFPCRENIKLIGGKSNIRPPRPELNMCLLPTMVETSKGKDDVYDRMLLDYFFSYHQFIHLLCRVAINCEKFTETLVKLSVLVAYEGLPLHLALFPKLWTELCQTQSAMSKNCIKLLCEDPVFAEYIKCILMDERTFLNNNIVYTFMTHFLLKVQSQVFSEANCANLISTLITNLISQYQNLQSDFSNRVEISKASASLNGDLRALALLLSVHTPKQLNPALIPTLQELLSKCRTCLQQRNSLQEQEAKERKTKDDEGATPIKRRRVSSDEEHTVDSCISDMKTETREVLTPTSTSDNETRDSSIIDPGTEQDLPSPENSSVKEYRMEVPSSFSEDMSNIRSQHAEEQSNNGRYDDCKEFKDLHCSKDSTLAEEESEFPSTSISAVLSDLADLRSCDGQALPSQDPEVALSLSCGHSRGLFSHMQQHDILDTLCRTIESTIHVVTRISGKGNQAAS

Cc1ccn2cc(CNC(=O)CCl)nc2c1.Cl
inactive: USP34 -0.192 | USP36 -0.029 | USP38 -0.0421 | USP39 0.0111 | USP4 0.0609
